Data as given in PubChem BioAssay (NCATS).
Results filed as inconclusive are left out. Activity calls are given as the source filed them. Unless noted, calls follow the shape of the dose curve; as a rule, active = well fitted curve in the direction sought with a large enough effect; inconclusive = small, poorly fitted or top-dose-only effect, or another doubt; inactive = no such curve, though single readings can be large; an effect the other way counts as inactive or inconclusive.

Assays:
[1] = Cell Viability - MRC5 (AID 434; calls by dose curve;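 also: potency is read from the fitted curve at half-maximal effect; potency reflects cytotoxicity seen as loss of intracellular ATP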); conditions: MRC5 lung fibroblast viability, qHTS
Method in brief: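 AC50 values come from Hill-equation fits of intracellular ATP loss, measured by CellTiter-Glo luminescence. Normal lung fibroblasts (MRC5) had 40 hr compound treatment at 37 C, normalized between DMSO and 100 uM tamoxifen.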

[2] = target: Mitogen-activated protein kinase 10 (Mus musculus) (UniProt Q61831); test: JNK3 AlphaScreen Assay (AID 530; active = well fitted curve in either direction with a large enough effect, not every such curve was filed as active;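 also: kinase came from lysate of stimulated human HepG2 cells; signal reports phosphorylation of biotinylated GST-cJun 1-79 at Ser73 with 10 µM ATP; % is scaled to controls: 0 for no effect and ±100 for the full control effect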); conditions: JNK3 lysate, c-Jun phosphorylation; series mostly up to 57.1 µM
Method in brief: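 Kinase buffer: 20 mM Tris-HCl pH 7.6, 10 mM MgCl2, 1 mM DTT, 0.1 mM Na3VO4, 0.01% Tween-20; ATP 10 uM. Substrate biotin-GST-cJun(1-79), enzyme from activated HepG2 lysates. Detection by Ser73 phospho-antibody AlphaScreen.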

[3] = Cell Viability - Renal Proximal Tubule (AID 545); conditions: renal proximal tubule cells viability; series mostly up to 91.7 µM; also: nearly all actives have a fitted effect of over 40% in size
Method in brief: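 Rat renal proximal tubule primary cells, 1000/well, exposed to compounds for 40 hr at 37 °C in complete medium; cellular ATP read by CellTiter-Glo luminescence. AC50 from concentration-response fitted with standard Hill equation.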

[4] = Cellular Toxicity (caspase-3) HepG2 (AID 654); conditions: HepG2 caspase-3 activation, luminescence, 0% = DMSO only, 100% = tamoxifen; series mostly up to 92.2 µM;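 also: cells exposed to compound for 16 hours before reading; 0% = DMSO alone and 100% = caspase signal from 100 µM tamoxifen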
Method in brief: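 Luminescent Caspase-Glo 3/7 readout after 16 hr compound exposure of human hepatocellular carcinoma HepG2 cells at 37 °C; qHTS concentration-response, normalized DMSO = 0%, 100 uM tamoxifen = 100%; AC50 by standard Hill equation.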

[5] = Cellular Toxicity (caspase-3) SHSY5Y (AID 657); conditions: SH-SY5Y caspase-3 activation, DMSO zero, 10 µM staurosporine = 100%; series mostly up to 91.7 µM
Method in brief: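 SH-SY5Y human neuroblastoma cells, 1500/well, exposed to compound for 16 hours at 37 °C in complete medium. Caspase-3/7 activity read by Caspase-Glo luminescence after 1 hr at room temperature, normalized to DMSO and 10 uM staurosporine; AC50 from Hill fit.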

[6] = Cellular Toxicity (caspase-3) H-4-II-E (AID 663); conditions: H-4-II-E rat hepatoma; Potency: caspase-3 activation; series mostly up to 92.2 µM;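 also: cells exposed to compound for 16 hr before readout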
Method in brief: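 Caspase 3/7 activation measured by luminescent aminoluciferin substrate cleavage after 16 hr compound treatment of H-4-II-E cells in complete medium. Increase normalized between DMSO (basal) and 100 uM tamoxifen (100%); Hill-equation AC50 from concentration-response.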

[7] = Cellular Toxicity (caspase-3) N2a (AID 665); conditions: N2a cells, luminescence, normalized: DMSO 0%, 10 µM staurosporine 100%; series mostly up to 92.2 µM;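 also: compound exposure lasted 16 h at 37 °C before readout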
Method in brief: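 Luminescent Caspase-Glo 3/7 readout in N2a mouse neuroblastoma cells after 16 h compound exposure at 37 °C. Signal scaled to DMSO (basal) and 10 uM staurosporine (100%). Concentration-response fitted with Hill equation for AC50.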

[8] = Cellular Toxicity (caspase-3) Renal Proximal Tubule (AID 667); conditions: renal proximal tubule cells; series mostly up to 91.7 µM;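 also: cells exposed to compound for 16 hours at 37 °C before detection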
Method in brief: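 Freshly isolated primary rat kidney proximal tubule cells, 1000/well, treated 16 hr at 37 °C, then Caspase-Glo 3/7 luminescence after 1 hr. Normalized to DMSO and 10 uM staurosporine; AC50 from Hill fit.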

[9] = Cell Viability - LYMP2-001 (AID 921); conditions: LYMP2-001 lymphoblastoid cell viability; series mostly up to 92.2 µM;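 also: 0% = DMSO only and full inhibition = tetraoctylammonium bromide control wells; nearly all actives have a fitted effect of over 70% in size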
Method in brief: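 Human lymphoblastoid LYMP2-001 cells, 2500 per well, in complete medium, treated 24 h at 37 C. Viability from cellular ATP by CellTiter-Glo luminescence; AC50 from Hill-equation fits of qHTS concentration-response.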

[10] = MultiTox-Fluor Cytotoxicity Assay - LYMP1-003 - Dead Cells (AID 961); conditions: LYMP1-003 lymphoblastoid cells, dead-cell protease fluorescence; series mostly up to 92.2 µM;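 also: 0% = DMSO and 100% = tetraoctylammonium bromide; nearly all actives have a fitted effect of over 70% in size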
Method in brief: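 LYMP1-003 human lymphoblastoid cells (2500/well) exposed to compound 16 h at 37 C in complete medium; dead-cell protease read with bis-AAF-R110 fluorescence (Ex/Em 485/520) after 60 min at room temperature. Normalized to DMSO and 15 uM tetraoctylammonium bromide; AC50 from Hill fit.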

[11] = Cell Viability - LYMP1-003 - Assay at 24 hr (AID 963); conditions: LYMP1-003 lymphoblastoid cell viability; series mostly up to 92.2 µM;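 also: plate controls were DMSO only for no effect and tetraoctylammonium bromide positive control for full effect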
Method in brief: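 CellTiter-Glo luminescence (intracellular ATP) read after 24 hr, 37 C compound exposure of 2500 LYMP1-003 human lymphoblastoid cells/well in complete medium; qHTS concentration series; AC50 via standard Hill equation.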

[12] = Cell Viability - LYMP1-003 - Assay at 40 hr (AID 964); conditions: LYMP1-003 lymphoblastoid viability; series mostly up to 92.2 µM; also: % is scaled to controls: 0 for no effect and ±100 for the full control effect; nearly all actives have a fitted effect of over 60% in size
Method in brief: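 LYMP1-003 lymphoblastoid cells, 2500/well; 5 hr preincubation, 40 hr compound exposure, 37 C; CellTiter-Glo 30 min RT; luminescence; Hill-fit AC50. Positive control tetraoctylammonium bromide.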

[13] = Cell Viability - LYMP2-009 (AID 968); conditions: LYMP2-009 lymphoblastoid cell viability; series mostly up to 92.2 µM;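 also: 0% = DMSO alone and the full-kill end = tetraoctylammonium bromide at 92 µM; nearly all actives have a fitted effect of over 55% in size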
[14] = Cell Viability - LYMP2-021 (AID 974); conditions: LYMP2-021 lymphoblastoid cells viability; series mostly up to 92.2 µM;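 also: compound exposure lasts 24 hours at 37 °C; % is scaled to controls: 0 for no effect and ±100 for the full control effect; nearly all actives have a fitted effect of over 55% in size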
Method in brief: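 ATP luminescence (CellTiter-Glo, 30 min RT) after 24 h compound exposure at 37 C; 2500 human lymphoblastoid cells/well, 5 h settle beforehand. Cytotoxicity = concentration-dependent ATP drop, AC50 by Hill fit.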

[15] = Cell Viability - LYMP2-008 (AID 980); conditions: LYMP2-008 lymphoblastoid cell viability, qHTS; series mostly up to 92.2 µM; also: % is scaled to controls: 0 for no effect and ±100 for the full control effect; nearly all actives have a fitted effect of over 60% in size
Method in brief: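 Luminescent ATP read-out (CellTiter-Glo, 30 min RT) after 24 hr compound exposure at 37 C of human lymphoblastoid cells in complete medium. Decrease in ATP taken as cytotoxicity; AC50 derived by standard Hill fit of qHTS concentration-response data.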

[16] = Cell Viability - LYMP2-018 (AID 985); conditions: LYMP2-018 lymphoblastoid cells, viability (qHTS); series mostly up to 92.2 µM;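 also: plate controls were DMSO only for no effect and tetraoctylammonium bromide at 92 µM for full effect; nearly all actives have a fitted effect of over 50% in size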
Method in brief: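 2500 cells/well; 5 hr 37 C; cmpd 24 hr 37 C, complete medium; CellTiter-Glo 30 min RT; luminescence. Tetraoctylammonium bromide positive control. AC50 via Hill fit.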

[17] = Cell Viability - LYMP1-002 - Assay at 24 hr (AID 993); conditions: LYMP1-002 lymphoblastoid cells viability; series mostly up to 92.2 µM; also: % is scaled to controls: 0 for no effect and ±100 for the full control effect
Method in brief: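 CellTiter-Glo luminescence (intracellular ATP) after 24 h compound exposure, 37 C, in LYMP1-002 human lymphoblastoid cells; decreased ATP taken as cytotoxicity. AC50 from standard Hill fit of concentration-response curves.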

[18] = qHTS assay for environmental chemicals that activate the Aryl hydrocarbon Receptor (AhR) signaling pathway (AID 651777); conditions: 1A2-DRE human hepatoma cells, luciferase, 24 h; activation: active compounds read high; also: % of control where 0% means no effect; nearly all actives have a fitted effect of over 15% in size
Method in brief: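 Quantitative HTS in stably transfected human liver-derived cells whose luciferase gene sits downstream of the CYP1A2 promoter and dioxin response element. After 24 hr exposure at 37 C, One-Glo luminescence was measured.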

[19] = qHTS assay for small molecule activators of the human pregnane X receptor (PXR) signaling pathway (AID 720659; call rule not given here; also: 0% is about no effect); conditions: DPX-2 HepG2 CYP3A4-luciferase, 24 h; series mostly up to 92.3 µM
[20] = Cell Viability - LYMP2-006 (AID 978); conditions: LYMP2-006 lymphoblastoid cell viability, qHTS; series mostly up to 92.2 µM;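 also: cells exposed to compound for 24 hours; % is scaled to controls: 0 for no effect and ±100 for the full control effect; nearly all actives have a fitted effect of over 60% in size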
Method in brief: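 Human lymphoblastoid cells (LYMP2-006), 2500/well in complete medium, were treated with compound for 24 hr at 37 C. Cellular ATP was read by CellTiter-Glo luminescence after 30 min, and AC50 values came from Hill-equation fits of concentration-response data.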

O=[N+]([O-])c1ccccc1-c1ccccc1
inactive: Potency [1] > 92 µM | Potency [2] | outcome [3] | outcome [4] | outcome [5] | Potency [6] | outcome [7] | outcome [8] | Potency [9] | Potency [10] | outcome [11] | Potency [12] | Potency [13] | Potency [14] | Potency [15] | Potency [16] | Potency [17] | activation [18] -0.891% | outcome [19]

FC(Cl)(Cl)Cl
inactive: Potency [1] > 92 µM | Potency [2] | outcome [3] | outcome [5] | Potency [6] | outcome [7] | outcome [8] | Potency [9] | Potency [10] | outcome [11] | Potency [12] | Potency [13] | Potency [16] | Potency [17] | activation [18] -1.34% | outcome [19]

CCC#N
inactive: Potency [1] > 92 µM | Potency [2] | outcome [3] | outcome [5] | Potency [6] | outcome [7] | outcome [8] | Potency [9] | Potency [10] | outcome [11] | Potency [12] | Potency [14] | Potency [20] | Potency [15] | Potency [16] | Potency [17] | outcome [19]

CC(C)CON=O
inactive: Potency [1] > 92 µM | Potency [2] | outcome [3] | outcome [4] | Potency [6] | outcome [8] | Potency [9] | Potency [10] | outcome [11] | Potency [14] | Potency [15] | Potency [16] | Potency [17] | activation [18] 1.53% | outcome [19]

Nn1cnnc1
inactive: Potency [2] | outcome [3] | outcome [5] | Potency [6] | outcome [7] | outcome [8] | Potency [10] | outcome [11] | Potency [12] | Potency [13] | Potency [14] | Potency [20] | Potency [15] | Potency [16] | Potency [17] | activation [18] 0.198% | outcome [19]

CCCCCCCCCCCOC(=O)c1ccccc1C(=O)OCCCCCCCCCCC
inactive: Potency [1] > 92 µM | Potency [2] | outcome [4] | Potency [6] | outcome [7] | outcome [8] | Potency [9] | Potency [10] | outcome [11] | Potency [13] | Potency [20] | Potency [15] | Potency [16] | Potency [17] | activation [18] -2.18%
